Experimental data from PubChem BioAssay AID1159580 (chemical genetic matrix, 2015).
Several values for one entry are separate records, joined by “and”; a condition that tells them apart may be missing. Equal entries are not always repeated. Hit rate of the full screen: of about 5,500 compounds, about 2,000 (36%) were called active. Inconclusive results (about 18%) are left out. Rule as the data show it: active = normalized growth mostly below about 0.91 (no sharp cut-off); inconclusive = no clear call, values can overlap the other calls; inactive = mostly above about 0.92. This is one part of the list.

Assay: chemical genetic growth profiling, strain panel (AID 1159580);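 also: tested at 20 µM; growth read once vehicle control cultures reached saturation at 30 °C; 1 = growth at the plate median or of vehicle wells; lower values mean less growth of the strain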
Details: S. cerevisiae deletion strains, growth OD

Measured: normalized growth

O=C(O)c1ccc(S(=O)(=O)N(Cl)Cl)cc1
inactive: locus YAL013W, strain DEP1, hits give low values 1 | locus YAL021C, strain ccr4, hits give low values 1 | locus YAL026C, strain drs2, hits give low values 0.962 | locus YAL030W, strain snc1, hits give low values 0.994 | locus YBL061C, strain skt5, hits give low values 0.975 | locus YBR009C, strain hhf1, hits give low values 0.925 | locus YBR021W, strain FUR4, hits give low values 0.987 | locus YBR023C, strain chs3, hits give low values 1 | locus YBR171W, strain sec66, hits give low values 0.969 | locus YBR229C, strain ROT2, hits give low values 1 | locus YBR231C, strain swc5, hits give low values 0.995 | locus YBR279W, strain paf1, hits give low values 0.992 | locus YCL011C, strain gbp2, hits give low values 0.977 | locus YCL016C, strain dcc1, hits give low values 1 | locus YCL029C, strain bik1, hits give low values 1.01 | locus YCL061C, strain MRC1, hits give low values 0.933 | locus YCL069W, strain vba3, hits give low values 0.988 | locus YCR088W, strain abp1, hits give low values 0.998 | locus YDL005C, strain med2, hits give low values 0.996 | locus YDL035C, strain GPR1, hits give low values 0.989 | locus YDL040C, strain nat1, hits give low values 0.992 | locus YDL074C, strain BRE1, hits give low values 0.98 | locus YDL101C, strain DUN1, hits give low values 1 | locus YDL185W, strain tfp1, hits give low values 1.01 | locus YDL192W, strain arf1, hits give low values 1.03 | locus YDR001C, strain nth1, hits give low values 0.978 | locus YDR069C, strain doa4, hits give low values 1.02 | locus YDR101C, strain arx1, hits give low values 1.02 | locus YDR137W, strain rgp1, hits give low values 1.01 | locus YDR150W, strain NUM1, hits give low values 1 | locus YDR159W, strain sac3, hits give low values 0.98 | locus YDR162C, strain NBP2, hits give low values 1 | locus YDR195W, strain ref2 0.996 | locus YDR297W, strain sur2, hits give low values 0.988 | locus YDR318W, strain mcm21, hits give low values 1.01 | locus YDR334W, strain swr1, hits give low values 0.97 | locus YDR335W, strain msn5, hits give low values 0.987 | locus YDR388W, hits give low values 1.02 | locus YDR392W, strain spt3, hits give low values 0.939 | locus YDR502C, strain sam2, hits give low values 1.04 | locus YEL003W, strain gim4, hits give low values 0.964 | locus YEL037C, strain rad23, hits give low values 0.962 | locus YEL061C, strain CIN8 (second series), hits give low values 0.975 | locus YEL061C, strain CIN8, hits give low values 1 | locus YER015W, strain faa2, hits give low values 1 | locus YER016W, strain bim1, hits give low values 0.997 | locus YER110C, hits give low values 1.03 | locus YER111C, strain swi4, hits give low values 0.982 | locus YER155C, strain BEM2 (second series), hits give low values 0.979 | locus YER155C, strain BEM2, hits give low values 0.992 | locus YER167W, strain BCK2, hits give low values 1 | locus YFR010W, strain ubp6, hits give low values 0.959 | locus YGL078C, strain dbp3, hits give low values 1.03 | locus YGL086W, strain mad1, hits give low values 0.991 | locus YGL167C, strain pmr1, hits give low values 0.973 | locus YGL173C, strain kem1, hits give low values 0.982 | locus YGL227W, strain vid30, hits give low values 0.996 | locus YGL240W, strain doc1, hits give low values 1.02 | locus YGL248W, strain PDE1, hits give low values 1 | locus YGL253W, strain hxk2, hits give low values 0.999 | locus YGR078C, strain PAC10, hits give low values 0.998 | locus YGR135W, strain pre9, hits give low values 1.01 | locus YGR252W, strain gcn5, hits give low values 0.971 | locus YHR013C, strain ard1, hits give low values 1.01 | locus YHR027C, strain rpn1, hits give low values 0.993 | locus YHR030C, strain SLT2, hits give low values 0.999 and 0.973 | locus YHR079C, strain IRE1 (second series), hits give low values 1.02 | locus YHR079C, strain IRE1, hits give low values 0.973 | locus YHR094C, strain hxt1, hits give low values 1.03 | locus YHR129C, strain ARP1, hits give low values 0.996 | locus YHR142W, strain chs7, hits give low values 0.971 | locus YHR200W, strain rpn10, hits give low values 1.03 | locus YIL066C, strain RNR3, hits give low values 1 | locus YIL073C, strain SPO22, hits give low values 1.03 | locus YIL125W, strain kgd1, hits give low values 1.01 | locus YIR030C, strain dcg1, hits give low values 1.03 | locus YJL092W, strain hpr5, hits give low values 0.987 | locus YJL095W, strain BCK1 (second series), hits give low values 0.991 | locus YJL095W, strain BCK1, hits give low values 1 and 0.969 | locus YJL115W, strain asf1, hits give low values 0.969 | locus YJL129C, strain trk1, hits give low values 0.996 | locus YJL134W, strain LCB3, hits give low values 1 | locus YJL154C, strain vps35, hits give low values 0.985 | locus YJL164C, strain tpk1, hits give low values 0.954 | locus YJL166W, strain qcr8, hits give low values 1.01 | locus YJL168C, strain set2, hits give low values 1.02 | locus YJL187C, strain SWE1 (second series), hits give low values 0.998 | locus YJL187C, strain SWE1, hits give low values 0.994 | locus YJR043C, strain POL32, hits give low values 0.982
